Consider 40 compounds from PubChem BioAssay (Tox21).

Inconclusive results are not listed. A number with no mark means an inactive call. Activity calls are given as the source filed them. Calls follow the shape of the dose curve; as a rule, active = well fitted curve in the direction sought with a large enough effect in the repeat runs; inconclusive = weak or mixed curves; inactive = no such curve, though single readings can be large; an effect the other way counts as inactive or inconclusive.

In experiment [1] the target is Cytochrome P450 2C19 (Homo sapiens) (UniProt P33261). In words: Cytochrome P450 Family 2 Subfamily C Member 19 (CYP2C19) small molecule antagonists: luciferase reporter qHTS assay (AID 1671197). Also: nearly all actives have a fitted effect of over 65% in size. Also: potency is read from the fitted curve at half-maximal effect. As to activity change, negative = inhibition: series mostly up to about 120 µM. In short, it runs like this:
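P450-Glo CYP2C19 system: enzyme-substrate mix with compound 10 min at room temperature, then NADPH regeneration solution, 1 h at 37C. Proluciferin-to-luciferin conversion detected by luminescence after 20 min with detection reagent; ketoconazole as positive control.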
(In general: A reporter such as luciferase makes a cellular process visible.)

The target of experiment [2] is Cytochrome P450 2C9 (Homo sapiens) (UniProt P11712). In words: Cytochrome P450 Family 2 Subfamily C Member 9 (CYP2C9) small molecule antagonists: luciferase reporter qHTS assay (AID 1671198). Also: nearly all actives have a fitted effect of over 50% in size. Also: potency is read from the fitted curve at half-maximal effect. As to activity change, negative = inhibition: series mostly up to about 120 µM. In short, it runs like this:
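P450-Glo proluciferin substrate with CYP2C9 enzyme; 10 min RT preincubation, then NADPH regeneration 1 h at 37C; luciferin detection reagent 20 min RT, luminescence in relative luminescence units.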

Experiment [3] deals with Cytochrome P450 1A2 (Homo sapiens) (UniProt P05177). The experiment can be described thus: Cytochrome P450 Family 1 Subfamily A Member 2 (CYP1A2) small molecule antagonists: luciferase reporter qHTS assay (AID 1671199). Also: nearly all actives have a fitted effect of over 50% in size. Also: potency is read from the fitted curve at half-maximal effect. As to activity change, negative = inhibition: series mostly up to about 120 µM. The gist of the method:
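CYP1A2 turnover of a luminogenic substrate was quantified after 1 h with NADPH regeneration at room temperature. Furafylline served as positive control.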

The target in experiment [4] is Voltage-gated inwardly rectifying potassium channel KCNH2 (Homo sapiens) (UniProt Q12809). In words: Human Ether-a-go-go-Related Gene (hERG) channel small molecule antagonists: fluorescence cell-based qHTS assay (AID 1671200). Also: nearly all actives have a fitted effect of over 50% in size. Also: potency is read from the fitted curve at half-maximal effect.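 As to activity change, negative = inhibition: hERG-expressing U2OS cells given a thallium stimulus after FluxOR II dye loading; series mostly up to about 77 µM.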 The gist of the method: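 Read-out: thallium influx as a surrogate for potassium, tracked as fluorescence (480 nm ex/540 nm em) every second for 2 min after Stimulus Buffer addition in dye-loaded hERG-U2OS cells.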
Sequence of Voltage-gated inwardly rectifying potassium channel KCNH2 (Homo sapiens) (Q12809 whole entry, looked up): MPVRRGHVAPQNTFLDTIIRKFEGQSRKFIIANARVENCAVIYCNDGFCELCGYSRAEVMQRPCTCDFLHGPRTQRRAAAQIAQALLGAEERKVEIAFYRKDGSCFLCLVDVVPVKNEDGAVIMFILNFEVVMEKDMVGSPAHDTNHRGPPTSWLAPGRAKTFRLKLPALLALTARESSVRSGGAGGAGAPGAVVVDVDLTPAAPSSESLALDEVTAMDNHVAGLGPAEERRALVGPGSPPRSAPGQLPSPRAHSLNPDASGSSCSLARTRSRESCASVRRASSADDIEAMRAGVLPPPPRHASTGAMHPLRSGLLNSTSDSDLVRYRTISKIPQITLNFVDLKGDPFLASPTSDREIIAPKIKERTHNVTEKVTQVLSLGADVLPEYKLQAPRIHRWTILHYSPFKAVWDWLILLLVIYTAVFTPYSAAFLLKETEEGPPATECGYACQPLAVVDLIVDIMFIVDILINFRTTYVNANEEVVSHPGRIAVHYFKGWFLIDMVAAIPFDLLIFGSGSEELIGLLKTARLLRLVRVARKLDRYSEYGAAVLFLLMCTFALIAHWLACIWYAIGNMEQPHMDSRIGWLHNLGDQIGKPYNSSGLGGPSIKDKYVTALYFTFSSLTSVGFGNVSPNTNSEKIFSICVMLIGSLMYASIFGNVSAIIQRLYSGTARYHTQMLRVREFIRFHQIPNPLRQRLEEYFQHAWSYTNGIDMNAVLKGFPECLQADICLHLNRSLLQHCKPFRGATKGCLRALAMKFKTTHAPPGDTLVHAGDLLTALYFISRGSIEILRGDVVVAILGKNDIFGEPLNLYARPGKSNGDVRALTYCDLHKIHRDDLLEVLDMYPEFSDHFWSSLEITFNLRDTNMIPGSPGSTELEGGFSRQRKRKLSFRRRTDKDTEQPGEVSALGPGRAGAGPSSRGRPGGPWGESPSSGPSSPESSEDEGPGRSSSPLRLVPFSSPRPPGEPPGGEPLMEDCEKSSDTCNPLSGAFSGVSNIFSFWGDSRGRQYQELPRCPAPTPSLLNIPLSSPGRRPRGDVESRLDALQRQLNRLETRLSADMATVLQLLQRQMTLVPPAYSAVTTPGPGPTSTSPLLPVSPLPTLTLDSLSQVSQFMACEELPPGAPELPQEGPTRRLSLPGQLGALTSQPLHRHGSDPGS
A general note: Block of hERG is tested as a sign of cardiac risk.

Experiment [5] deals with Cytochrome P450 3A4 (Homo sapiens) (UniProt P08684). In words: Cytochrome P450 Family 3 Subfamily A Member 4 (CYP3A4) small molecule antagonists: luciferase reporter qHTS assay (AID 1671201). Also: series mostly up to about 120 µM; nearly all actives have a fitted effect of over 50% in size. The gist of the method:
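Luminescent readout (RLU) proportional to CYP3A4 activity, from luciferin generated off a proluciferin substrate. Enzyme–substrate mix plus compound 10 min at room temp, NADPH regeneration 1 h, detection reagent 20 min.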
% is scaled to controls: 0 for no effect and ±100 for the full control effect.

Sequence of Cytochrome P450 1A2 (Homo sapiens) (P05177 whole entry, looked up): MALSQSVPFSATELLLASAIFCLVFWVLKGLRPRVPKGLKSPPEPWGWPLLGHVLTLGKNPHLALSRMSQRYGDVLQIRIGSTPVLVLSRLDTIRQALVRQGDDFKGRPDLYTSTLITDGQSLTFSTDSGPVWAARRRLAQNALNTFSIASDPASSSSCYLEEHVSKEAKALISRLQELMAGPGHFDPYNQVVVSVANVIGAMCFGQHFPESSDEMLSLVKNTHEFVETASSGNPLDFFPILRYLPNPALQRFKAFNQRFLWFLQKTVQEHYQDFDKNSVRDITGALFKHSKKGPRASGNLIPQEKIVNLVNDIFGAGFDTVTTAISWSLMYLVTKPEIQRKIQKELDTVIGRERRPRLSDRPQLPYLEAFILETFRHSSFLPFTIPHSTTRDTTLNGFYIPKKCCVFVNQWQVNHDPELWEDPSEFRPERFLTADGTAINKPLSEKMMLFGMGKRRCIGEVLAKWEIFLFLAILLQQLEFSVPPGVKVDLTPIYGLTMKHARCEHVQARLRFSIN
Sequence of Cytochrome P450 3A4 (Homo sapiens) (P08684 whole entry, looked up): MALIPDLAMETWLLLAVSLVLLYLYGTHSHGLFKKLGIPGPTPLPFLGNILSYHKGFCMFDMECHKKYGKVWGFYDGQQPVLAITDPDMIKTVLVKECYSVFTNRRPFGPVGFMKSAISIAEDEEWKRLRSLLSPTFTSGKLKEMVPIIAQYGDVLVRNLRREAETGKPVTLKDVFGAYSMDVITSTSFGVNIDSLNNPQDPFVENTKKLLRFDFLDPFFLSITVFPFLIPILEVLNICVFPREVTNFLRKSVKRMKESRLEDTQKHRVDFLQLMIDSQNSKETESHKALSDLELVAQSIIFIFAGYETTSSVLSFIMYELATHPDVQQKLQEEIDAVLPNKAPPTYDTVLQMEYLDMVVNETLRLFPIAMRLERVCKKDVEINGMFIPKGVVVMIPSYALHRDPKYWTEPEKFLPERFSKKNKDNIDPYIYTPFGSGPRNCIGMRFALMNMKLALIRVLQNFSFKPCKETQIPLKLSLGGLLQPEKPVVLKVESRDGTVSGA
Sequence of Cytochrome P450 2C9 (Homo sapiens) (P11712 whole entry, looked up): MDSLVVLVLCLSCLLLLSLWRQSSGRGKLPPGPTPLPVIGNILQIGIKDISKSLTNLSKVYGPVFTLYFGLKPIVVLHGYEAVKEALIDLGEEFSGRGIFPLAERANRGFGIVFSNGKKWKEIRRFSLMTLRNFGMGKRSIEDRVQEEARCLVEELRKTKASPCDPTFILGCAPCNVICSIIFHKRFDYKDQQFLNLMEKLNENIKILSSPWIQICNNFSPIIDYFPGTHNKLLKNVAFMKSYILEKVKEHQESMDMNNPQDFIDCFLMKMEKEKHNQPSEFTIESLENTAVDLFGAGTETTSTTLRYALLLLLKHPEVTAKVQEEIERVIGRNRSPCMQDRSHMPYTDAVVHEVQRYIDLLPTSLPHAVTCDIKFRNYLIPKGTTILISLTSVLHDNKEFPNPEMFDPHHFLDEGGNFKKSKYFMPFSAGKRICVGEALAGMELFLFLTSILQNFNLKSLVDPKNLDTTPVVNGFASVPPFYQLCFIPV
Sequence of Cytochrome P450 2C19 (Homo sapiens) (P33261 whole entry, looked up): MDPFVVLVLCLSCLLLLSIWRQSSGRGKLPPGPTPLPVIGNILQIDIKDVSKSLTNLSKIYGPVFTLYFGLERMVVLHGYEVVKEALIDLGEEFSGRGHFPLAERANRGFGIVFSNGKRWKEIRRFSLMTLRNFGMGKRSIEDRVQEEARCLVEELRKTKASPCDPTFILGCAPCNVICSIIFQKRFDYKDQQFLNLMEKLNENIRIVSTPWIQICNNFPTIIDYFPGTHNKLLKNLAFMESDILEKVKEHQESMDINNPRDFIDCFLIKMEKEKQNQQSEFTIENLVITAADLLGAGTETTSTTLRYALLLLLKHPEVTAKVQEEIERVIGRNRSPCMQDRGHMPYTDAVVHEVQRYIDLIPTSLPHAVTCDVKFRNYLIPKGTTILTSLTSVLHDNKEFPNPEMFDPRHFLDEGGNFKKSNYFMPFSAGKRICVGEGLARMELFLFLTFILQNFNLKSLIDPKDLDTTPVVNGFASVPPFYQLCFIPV

Take `CCOc1ccc(OCC)c(Cl)c1`: the Potency entry in experiment [1], in experiment [2] and in experiment [4] was “inactive” throughout. For the same compound, the Potency in experiment [3] is 25.2 µM (active).

As for `CC(C)=CCC[C@](C)(O)[C@@H]1CC=C(C)CC1`, the Potency was 5.03 µM (active) in experiment [1], 31.7 µM (active) in experiment [2] and 39.9 µM (active) in experiment [3].

For `Cc1cn([C@@H]2O[C@H](CO)[C@@H](O)[C@@H]2F)c(=O)[nH]c1=O`, the Potency result in experiment [1], in experiment [2], in experiment [3], in experiment [4] and in experiment [5] was “inactive” in each case.

For the compound `COc1ccccc1N1CCN(CCCNc2cc(=O)n(C)c(=O)n2C)CC1`, the Potency entry in experiment [1], in experiment [2], in experiment [3] and in experiment [4] was “inactive” throughout.

As for `FC(F)(F)C(Cl)(Cl)Cl`, the Potency entry in experiment [1], in experiment [2], in experiment [3], in experiment [4] and in experiment [5] was “inactive” in each case.

`NS(=O)(=O)c1cc(-c2nn[nH]n2)c(NCc2cccs2)cc1Cl`: the Potency result in experiment [1], in experiment [3] and in experiment [4] was “inactive” in each case. In addition, the Potency in experiment [2] is 24.5 µM (active).

`CCOC(=O)c1ccccc1O`: the Potency entry in experiment [1], in experiment [2], in experiment [3] and in experiment [4] was “inactive” in each case.

Consider `O=C1CCCCC1C1CCCCC1` (centres undefined), for which the Potency result in experiment [1], in experiment [2] and in experiment [3] was “inactive” each time.

Turning to `Cc1ccc(C(C)C)cc1O`, the Potency in experiment [1] was 1.78 µM (active); in experiment [2], 15.9 µM (active); in experiment [3], 22.4 µM (active). The Potency entry in experiment [4] is “inactive”.

Take `COc1cc(C)ccc1C(C)C`: the Potency result in experiment [1], in experiment [2], in experiment [3], in experiment [4] and in experiment [5] was “inactive” throughout.

For the compound `CC[C@H]1CC[C@H](NCc2cc3c(cc2OC)[C@H]2C[C@H]2C(=O)N3C)[C@H](c2ccccc2)N1`, the Potency entry in experiment [1] is “inactive”.

With `CCN(CC)CCOc1ccc(Cc2ccccc2)cc1`, the Potency in experiment [1] is 0.55 µM (active); in experiment [4], 7.56 µM (active). Besides, the Potency result in experiment [2] and in experiment [3] was “inactive” throughout.

In the case of `CN1CCC[C@@H]1Cc1c[nH]c2ccc(CCS(=O)(=O)c3ccccc3)cc12`, the Potency result in experiment [1] and in experiment [3] was “inactive” in each case. For the same compound, in experiment [2], the Potency is 17.4 µM (active).

For the compound `CC(=O)N(CC(O)CN(C(C)=O)c1c(I)c(C(=O)NCC(O)CO)c(I)c(C(=O)NCC(O)CO)c1I)c1c(I)c(C(=O)NCC(O)CO)c(I)c(C(=O)NCC(O)CO)c1I` (centres undefined), the Potency result in experiment [1], in experiment [2], in experiment [3], in experiment [4] and in experiment [5] was “inactive” throughout.

Take `O=C(O[C@@H](C(=O)O)[C@@H](OC(=O)c1ccccc1)C(=O)O)c1ccccc1`: the figures for the Potency in experiment [1] and in experiment [3] were 45.6 µM (active) and 72.2 µM (active), respectively. Besides, the Potency entry in experiment [2] and in experiment [4] was “inactive” in each case.

Regarding `OC[C@H]1O[C@@H](O[C@H]2[C@H](O)[C@@H](O)[C@H](O)O[C@@H]2CO)[C@H](O)[C@@H](O)[C@H]1O`, the Potency result in experiment [1], in experiment [2], in experiment [3] and in experiment [4] was “inactive” in each case.

Take `NC(=O)NS(=O)(=O)c1ccc(Cl)cc1`: the Potency entry in experiment [1], in experiment [2], in experiment [3] and in experiment [4] was “inactive” each time.

As for `O=S(=O)(O)C(F)(F)F`, the Potency result in experiment [1], in experiment [2], in experiment [3] and in experiment [4] was “inactive” each time.

As to `CN(CC1(C)CCCO1)S(=O)(=O)c1ccc(Cl)c(S(N)(=O)=O)c1` (centres undefined), the Potency entry in experiment [1], in experiment [2], in experiment [3] and in experiment [4] was “inactive” in each case.

`Oc1ccccc1C=NCc1ccccc1`: the Potency entry in experiment [1], in experiment [2] and in experiment [3] was “inactive” throughout.

For `Cc1ccsc1C(=CCCN1CCC[C@@H](C(=O)O)C1)c1sccc1C`, the Potency result in experiment [1], in experiment [2] and in experiment [3] was “inactive” in each case.

As to `COC(=O)N[C@H](C(=O)N[C@@H](Cc1ccccc1)[C@@H](O)CN(Cc1ccc(-c2ccccn2)cc1)NC(=O)[C@@H](NC(=O)OC)C(C)(C)C)C(C)(C)C`, the Potency in experiment [1] was 34.7 µM (active); in experiment [2], 15.5 µM (active). The Potency entry in experiment [3] is “inactive”.

Turning to `CCC(=O)O[C@]1(C(=O)SCF)[C@H](C)C[C@H]2[C@@H]3C[C@H](F)C4=CC(=O)C=C[C@]4(C)[C@@]3(F)[C@@H](O)C[C@@]21C`, the Potency entry in experiment [1], in experiment [3] and in experiment [4] was “inactive” in each case. The Potency in experiment [2] is 4.9 µM (active).

On to `CCC(=O)c1ccc2c(c1)N(CCCN(C)C)c1ccccc1S2`, for which the Potency is 11 µM (active) in experiment [1] and 1.82 µM (active) in experiment [3]. Also, the Potency entry in experiment [2] was “inactive”.

With `C/C(=N\O)[C@@H](C)NCC(C)(C)CN[C@H](C)/C(C)=N/O`, the Potency entry in experiment [1], in experiment [2], in experiment [3] and in experiment [4] was “inactive” each time.

As to `O=C1N(c2ccccc2)c2ccccc2C1(Cc1ccncc1)Cc1ccncc1`, the values for the Potency in experiment [1] and in experiment [2] were 2.45 µM (active) and 3.47 µM (active), respectively. Moreover, the Potency entry in experiment [3] is “inactive”.

On to `CC1CN(c2ccccc2)NC1=O` (centres undefined), for which the Potency was 12.6 µM (active) in experiment [1], 20 µM (active) in experiment [2] and 22.4 µM (active) in experiment [3]. Besides, the Potency entry in experiment [4] is “inactive”.

Regarding `CCOc1ccc2nc(N)sc2c1`, the Potency was 22.3 µM (active) in experiment [1], 31.5 µM (active) in experiment [2] and 17.7 µM (active) in experiment [3].

`CCCCc1ccc2nc(NC(=O)OC)[nH]c2c1`: the Potency result in experiment [1], in experiment [2], in experiment [3], in experiment [4] and in experiment [5] was “inactive” each time.

Take `CC(C)CCCCCCc1ccc(OCCOCCO)cc1`: in experiment [1], the Potency result was “inactive”.

For `CC(=O)Nc1ccc(C)c(Cl)c1`, the Potency is 22.4 µM (active) in experiment [1] and 8.94 µM (active) in experiment [3]. Further, the Potency entry in experiment [2] and in experiment [4] was “inactive” each time.

As to `Cc1nc(-c2ccccn2)ncc1C(=O)Nn1cc(C)c2cc(F)ccc21`, the Potency in experiment [1] is 56.4 µM (active); in experiment [2] it was 1.59 µM (active); in experiment [3], 31.7 µM (active). Besides, the Potency result in experiment [4] was “inactive”.

Regarding `Cc1c(-c2ccccc2)oc2c(C(=O)OCCN3CCCCC3)cccc2c1=O`, the Potency result in experiment [1] was “inactive”.

As to `OCCN(CCO)CCN(CCO)CCO`, the Potency entry in experiment [1], in experiment [2], in experiment [3] and in experiment [4] was “inactive” throughout.

Take `O=C1CCN(c2ccccc2)N1`: the Potency is 80 µM (active) in experiment [1], 8 µM (active) in experiment [2] and 35.7 µM (active) in experiment [3]. In addition, in experiment [4], the Potency entry is “inactive”.

Take `CCOC(=O)NCCC[Si](OCC)(OCC)OCC`: the Potency result in experiment [1], in experiment [2], in experiment [3] and in experiment [4] was “inactive” throughout.

Take `CCCc1c2oc(C(=O)O)cc(=O)c2cc2c(=O)cc(C(=O)O)n(CC)c12`: the Potency entry in experiment [1], in experiment [2] and in experiment [3] was “inactive” each time.

For the compound `O=c1oc2c(O)c(O)cc3c(=O)oc4c(O)c(O)cc1c4c23`, the activity change, negative = inhibition in experiment [1] is 0.227% [at 23.6 µM]; in experiment [4], 6.87% [at 15.8 µM]; in experiment [5] it was 6.71% [at 23.6 µM]. The Potency result in experiment [2] and in experiment [3] was “inactive” throughout.

On to `CCOC(=O)COc1ccc2c(c1)CC(NCC(O)c1cccc(Cl)c1)CC2` (centres undefined), for which the Potency in experiment [1] is 45.2 µM (active); in experiment [2], 35.9 µM (active); in experiment [4], 1.39 µM (active). In addition, the Potency entry in experiment [3] and in experiment [5] was “inactive” in each case.

As to `O=C(C(Cl)Cl)N1CCOC12CCCCC2`, the Potency in experiment [1] was 39.9 µM (active); in experiment [2] it was 63.3 µM (active). In addition, the Potency result in experiment [3], in experiment [4] and in experiment [5] was “inactive” throughout.
